# Assays:
# Assay in all cases: DAPPL (digital affinity profiling via proximity ligation, sequencing); 10 mM Tris-HCl pH 7.5, 50 mM NaCl, 1 mM DTT, 4% glycerol, room temperature, 30 min; GST-TFs on glutathione beads, 16-mer random dsDNA library, 0.1% formaldehyde crosslink after washing; high values mean tight binding
# Settings in all cases: protein: recombinant; tags: N-terminal GST; dsDNA, one strand shown
# FLI1 = target: T1, FLI1 (Homo sapiens, UniProt Q01543 1-452)
# T1 sequence: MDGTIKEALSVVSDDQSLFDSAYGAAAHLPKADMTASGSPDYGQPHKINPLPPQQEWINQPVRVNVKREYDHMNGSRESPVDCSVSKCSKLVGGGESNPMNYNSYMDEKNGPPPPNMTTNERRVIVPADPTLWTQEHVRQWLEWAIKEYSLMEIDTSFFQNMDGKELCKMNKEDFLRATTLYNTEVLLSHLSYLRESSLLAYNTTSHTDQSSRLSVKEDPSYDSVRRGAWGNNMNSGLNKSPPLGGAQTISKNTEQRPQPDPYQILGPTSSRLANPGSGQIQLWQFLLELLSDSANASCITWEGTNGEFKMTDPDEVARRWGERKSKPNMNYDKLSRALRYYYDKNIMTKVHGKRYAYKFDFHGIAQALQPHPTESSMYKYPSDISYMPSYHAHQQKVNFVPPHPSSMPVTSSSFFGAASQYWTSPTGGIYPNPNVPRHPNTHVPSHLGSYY
# Summary of the method: (§1)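 Binding signal is defined as a hexamer's read frequency for one factor over its frequency for the tag-only sample. To obtain reads, GST-fused human transcription factors were expressed in yeast, captured on glutathione beads, barcoded with DNA and pooled with that sample. Pools met 200 nmole of a 16-mer random double-stranded DNA library in Tris/NaCl/DTT/glycerol buffer for 30 min at room temperature before washing, 0.1% formaldehyde crosslinking, proximity ligation (BsaI/T4 ligase, 1 h, 37 °C), PCR and Illumina NextSeq500 sequencing.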
# ELK1 = target: T2, ELK1 (Homo sapiens, UniProt P19419 1-428)
# T2 sequence: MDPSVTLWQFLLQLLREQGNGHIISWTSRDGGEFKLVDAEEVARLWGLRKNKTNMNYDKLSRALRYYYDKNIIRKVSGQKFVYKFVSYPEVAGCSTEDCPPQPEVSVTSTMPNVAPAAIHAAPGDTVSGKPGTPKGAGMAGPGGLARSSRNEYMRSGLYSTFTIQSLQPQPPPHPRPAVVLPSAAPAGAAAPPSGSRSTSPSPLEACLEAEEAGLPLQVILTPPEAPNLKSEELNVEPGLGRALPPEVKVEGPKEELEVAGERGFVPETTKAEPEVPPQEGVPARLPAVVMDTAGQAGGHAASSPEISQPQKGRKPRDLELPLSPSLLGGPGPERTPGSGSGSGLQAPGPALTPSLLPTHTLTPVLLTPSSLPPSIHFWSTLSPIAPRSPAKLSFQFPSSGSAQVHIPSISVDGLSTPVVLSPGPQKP
# Summary of the method: as §1
# GABPA = target: T3, GABPA (Homo sapiens, UniProt Q06546 1-454)
# T3 sequence: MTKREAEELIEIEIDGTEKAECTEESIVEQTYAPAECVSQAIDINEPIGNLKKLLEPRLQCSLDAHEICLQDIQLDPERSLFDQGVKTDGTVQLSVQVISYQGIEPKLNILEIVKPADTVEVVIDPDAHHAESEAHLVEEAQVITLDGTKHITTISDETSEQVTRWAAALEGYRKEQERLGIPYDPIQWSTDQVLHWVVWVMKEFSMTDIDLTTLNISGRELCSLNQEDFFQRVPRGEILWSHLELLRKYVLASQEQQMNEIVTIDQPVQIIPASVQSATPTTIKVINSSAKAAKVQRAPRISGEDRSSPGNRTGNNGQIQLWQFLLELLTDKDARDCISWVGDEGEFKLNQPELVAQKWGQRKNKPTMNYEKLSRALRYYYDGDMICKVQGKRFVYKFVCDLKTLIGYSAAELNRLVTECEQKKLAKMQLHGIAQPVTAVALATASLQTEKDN
# Summary of the method: as §1
# ERG = target: T4, ERG (Homo sapiens, UniProt P11308 1-479)
# T4 sequence: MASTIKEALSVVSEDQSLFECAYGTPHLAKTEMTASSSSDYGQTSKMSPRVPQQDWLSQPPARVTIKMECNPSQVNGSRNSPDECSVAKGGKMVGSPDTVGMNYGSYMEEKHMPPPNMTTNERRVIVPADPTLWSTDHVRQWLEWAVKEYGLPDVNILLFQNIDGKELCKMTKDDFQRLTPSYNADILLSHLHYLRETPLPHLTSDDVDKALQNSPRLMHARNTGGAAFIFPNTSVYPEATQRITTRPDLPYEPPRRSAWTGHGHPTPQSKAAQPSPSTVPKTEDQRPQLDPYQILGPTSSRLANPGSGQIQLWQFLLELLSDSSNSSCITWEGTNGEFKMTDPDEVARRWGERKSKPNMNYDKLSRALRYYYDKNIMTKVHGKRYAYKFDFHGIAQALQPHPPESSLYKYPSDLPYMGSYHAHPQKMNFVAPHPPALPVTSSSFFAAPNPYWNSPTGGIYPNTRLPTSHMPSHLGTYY
# Summary of the method: as §1
# ELF1 = ELF1 (Homo sapiens, UniProt P32519 1-619)
# Summary of the method: as §1
# EHF = target: T5, EHF (Homo sapiens, UniProt Q9NZC4 1-300)
# T5 sequence: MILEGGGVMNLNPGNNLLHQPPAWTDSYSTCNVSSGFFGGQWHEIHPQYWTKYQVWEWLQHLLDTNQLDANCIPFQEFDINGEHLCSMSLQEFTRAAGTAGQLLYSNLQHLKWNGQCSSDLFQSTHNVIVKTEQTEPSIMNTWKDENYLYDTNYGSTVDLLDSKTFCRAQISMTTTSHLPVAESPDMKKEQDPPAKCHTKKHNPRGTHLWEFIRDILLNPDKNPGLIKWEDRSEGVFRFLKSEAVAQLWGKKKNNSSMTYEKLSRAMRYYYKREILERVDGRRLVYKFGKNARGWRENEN
# Summary of the method: as §1
# SPI1 = SPI1 (Homo sapiens, UniProt P17947 1-270)
# Summary of the method: as §1
# SPIB = SPIB (Homo sapiens, UniProt Q01892 1-262)
# Summary of the method: as §1
# ELK3 = target: T6, ELK3 (Homo sapiens, UniProt P41970 1-407)
# T6 sequence: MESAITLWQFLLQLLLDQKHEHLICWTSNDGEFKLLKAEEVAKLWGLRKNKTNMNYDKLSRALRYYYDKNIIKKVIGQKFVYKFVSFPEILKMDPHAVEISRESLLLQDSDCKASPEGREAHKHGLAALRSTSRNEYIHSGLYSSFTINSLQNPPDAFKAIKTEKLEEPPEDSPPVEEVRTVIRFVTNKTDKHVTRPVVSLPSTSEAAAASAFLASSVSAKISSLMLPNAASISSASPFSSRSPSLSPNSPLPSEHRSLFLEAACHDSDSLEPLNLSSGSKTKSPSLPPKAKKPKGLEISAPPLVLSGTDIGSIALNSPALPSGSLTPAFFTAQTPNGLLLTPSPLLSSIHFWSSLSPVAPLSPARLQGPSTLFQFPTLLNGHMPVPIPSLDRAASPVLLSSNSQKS
# Summary of the method: as §1
# FEV = target: T7, FEV (Homo sapiens, UniProt Q99581 1-238)
# T7 sequence: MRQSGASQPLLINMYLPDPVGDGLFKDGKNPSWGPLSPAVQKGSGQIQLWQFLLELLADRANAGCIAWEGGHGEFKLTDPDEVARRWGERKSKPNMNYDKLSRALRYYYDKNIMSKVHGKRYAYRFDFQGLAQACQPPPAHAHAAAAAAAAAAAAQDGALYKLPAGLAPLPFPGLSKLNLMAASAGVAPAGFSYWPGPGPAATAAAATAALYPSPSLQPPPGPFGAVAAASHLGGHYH
# Summary of the method: as §1
# ETV5 = ETV5 (Homo sapiens, UniProt P41161 1-510)
# Summary of the method: as §1
# SPIC = target: T8, SPIC (Homo sapiens, UniProt Q8N5J4 1-248)
# T8 sequence: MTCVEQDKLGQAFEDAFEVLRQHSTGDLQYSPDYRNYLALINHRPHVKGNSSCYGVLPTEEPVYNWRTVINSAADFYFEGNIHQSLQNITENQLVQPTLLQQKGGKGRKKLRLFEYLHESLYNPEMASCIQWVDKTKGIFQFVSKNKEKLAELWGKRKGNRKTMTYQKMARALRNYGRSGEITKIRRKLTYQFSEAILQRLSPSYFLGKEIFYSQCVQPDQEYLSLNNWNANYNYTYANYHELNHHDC
# Summary of the method: as §1
# ELF4 = ELF4 (Homo sapiens, UniProt Q99607 1-663)
# Summary of the method: as §1
# ELK4 = target: T9, ELK4 (Homo sapiens, UniProt P28324-2 1-405)
# T9 sequence: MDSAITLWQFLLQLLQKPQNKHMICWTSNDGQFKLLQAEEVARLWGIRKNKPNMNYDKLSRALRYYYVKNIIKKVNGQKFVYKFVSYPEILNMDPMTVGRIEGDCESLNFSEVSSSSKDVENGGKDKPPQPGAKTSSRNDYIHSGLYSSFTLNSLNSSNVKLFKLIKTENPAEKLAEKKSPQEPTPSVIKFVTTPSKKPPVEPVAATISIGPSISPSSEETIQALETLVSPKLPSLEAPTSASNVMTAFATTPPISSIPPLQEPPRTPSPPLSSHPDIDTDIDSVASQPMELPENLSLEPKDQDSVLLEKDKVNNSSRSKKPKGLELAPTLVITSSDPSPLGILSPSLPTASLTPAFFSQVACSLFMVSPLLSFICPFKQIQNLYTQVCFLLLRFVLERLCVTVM
# Summary of the method: as §1
# ETV2 = target: T10, ETV2 (Homo sapiens, UniProt O00321 1-342)
# T10 sequence: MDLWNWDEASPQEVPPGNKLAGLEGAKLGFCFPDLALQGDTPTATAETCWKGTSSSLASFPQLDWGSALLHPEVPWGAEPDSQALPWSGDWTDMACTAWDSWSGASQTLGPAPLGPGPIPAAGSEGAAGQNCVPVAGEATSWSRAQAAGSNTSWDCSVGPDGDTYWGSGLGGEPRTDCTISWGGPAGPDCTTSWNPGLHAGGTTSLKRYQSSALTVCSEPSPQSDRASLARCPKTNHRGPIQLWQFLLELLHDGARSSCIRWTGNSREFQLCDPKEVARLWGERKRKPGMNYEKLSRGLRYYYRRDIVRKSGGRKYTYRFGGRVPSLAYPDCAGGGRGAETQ
# Summary of the method: as §1
# ETV1 = ETV1 (Homo sapiens, UniProt P50549 1-477)
# Summary of the method: as §1
# ELF3 = target: T11, ELF3 (Homo sapiens, UniProt P78545 1-371)
# T11 sequence: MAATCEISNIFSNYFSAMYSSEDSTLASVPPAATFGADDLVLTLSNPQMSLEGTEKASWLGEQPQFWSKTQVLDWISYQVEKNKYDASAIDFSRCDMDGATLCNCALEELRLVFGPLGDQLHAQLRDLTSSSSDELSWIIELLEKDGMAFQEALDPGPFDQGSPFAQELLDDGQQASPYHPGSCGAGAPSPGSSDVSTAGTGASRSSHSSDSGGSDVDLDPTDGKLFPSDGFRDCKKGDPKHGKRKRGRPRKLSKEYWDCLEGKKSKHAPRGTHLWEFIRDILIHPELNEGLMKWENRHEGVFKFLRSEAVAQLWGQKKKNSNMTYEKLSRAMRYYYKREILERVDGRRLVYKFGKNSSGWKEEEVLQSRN
# Summary of the method: as §1
# CRX = CRX (Homo sapiens, UniProt O43186 1-299)
# Summary of the method: as §1
# Chain of ETV5 (P41161 whole entry): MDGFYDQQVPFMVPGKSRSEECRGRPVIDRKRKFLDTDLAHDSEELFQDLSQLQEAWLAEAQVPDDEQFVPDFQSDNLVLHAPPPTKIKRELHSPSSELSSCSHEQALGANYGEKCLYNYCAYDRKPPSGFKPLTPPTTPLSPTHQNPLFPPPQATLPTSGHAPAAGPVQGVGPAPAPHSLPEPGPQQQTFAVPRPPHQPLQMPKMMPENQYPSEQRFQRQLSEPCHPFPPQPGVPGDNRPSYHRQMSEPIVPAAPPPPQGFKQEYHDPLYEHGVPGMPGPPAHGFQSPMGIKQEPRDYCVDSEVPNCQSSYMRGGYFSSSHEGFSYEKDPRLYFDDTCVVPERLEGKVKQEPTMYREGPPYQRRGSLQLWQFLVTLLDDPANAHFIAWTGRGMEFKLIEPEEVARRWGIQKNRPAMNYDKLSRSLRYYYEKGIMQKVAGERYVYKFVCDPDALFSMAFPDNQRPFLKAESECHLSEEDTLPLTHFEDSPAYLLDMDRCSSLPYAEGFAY
# Chain of ETV1 (P50549 whole entry): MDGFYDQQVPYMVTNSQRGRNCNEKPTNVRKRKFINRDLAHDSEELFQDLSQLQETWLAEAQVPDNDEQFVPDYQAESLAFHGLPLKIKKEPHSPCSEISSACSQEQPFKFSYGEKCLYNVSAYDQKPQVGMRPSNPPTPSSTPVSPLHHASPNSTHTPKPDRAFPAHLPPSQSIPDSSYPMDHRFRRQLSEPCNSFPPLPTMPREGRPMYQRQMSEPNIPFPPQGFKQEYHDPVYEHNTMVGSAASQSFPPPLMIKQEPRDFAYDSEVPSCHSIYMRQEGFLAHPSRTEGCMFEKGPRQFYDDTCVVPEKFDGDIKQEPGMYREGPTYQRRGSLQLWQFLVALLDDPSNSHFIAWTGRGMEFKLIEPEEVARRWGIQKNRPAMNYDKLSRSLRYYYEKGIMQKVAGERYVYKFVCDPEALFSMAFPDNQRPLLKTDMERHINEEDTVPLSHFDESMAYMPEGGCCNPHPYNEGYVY
# Chain of ELF4 (Q99607 whole entry): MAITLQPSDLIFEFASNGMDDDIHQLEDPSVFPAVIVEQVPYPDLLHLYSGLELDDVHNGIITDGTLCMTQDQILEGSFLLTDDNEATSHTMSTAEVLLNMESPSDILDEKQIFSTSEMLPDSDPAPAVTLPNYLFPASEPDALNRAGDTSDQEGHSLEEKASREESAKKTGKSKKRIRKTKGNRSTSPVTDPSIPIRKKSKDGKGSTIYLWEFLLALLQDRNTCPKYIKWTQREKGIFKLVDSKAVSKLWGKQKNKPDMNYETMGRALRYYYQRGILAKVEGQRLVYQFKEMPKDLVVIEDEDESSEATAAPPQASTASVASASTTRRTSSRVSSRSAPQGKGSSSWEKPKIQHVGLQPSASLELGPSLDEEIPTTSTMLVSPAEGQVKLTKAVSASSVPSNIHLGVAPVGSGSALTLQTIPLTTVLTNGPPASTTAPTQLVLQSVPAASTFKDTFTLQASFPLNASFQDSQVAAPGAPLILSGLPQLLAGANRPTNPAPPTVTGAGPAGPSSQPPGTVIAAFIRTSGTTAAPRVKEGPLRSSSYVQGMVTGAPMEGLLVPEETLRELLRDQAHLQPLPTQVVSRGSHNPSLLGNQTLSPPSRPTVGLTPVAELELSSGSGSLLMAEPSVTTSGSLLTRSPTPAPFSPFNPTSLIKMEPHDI
# Chain of ELF1 (P32519 whole entry): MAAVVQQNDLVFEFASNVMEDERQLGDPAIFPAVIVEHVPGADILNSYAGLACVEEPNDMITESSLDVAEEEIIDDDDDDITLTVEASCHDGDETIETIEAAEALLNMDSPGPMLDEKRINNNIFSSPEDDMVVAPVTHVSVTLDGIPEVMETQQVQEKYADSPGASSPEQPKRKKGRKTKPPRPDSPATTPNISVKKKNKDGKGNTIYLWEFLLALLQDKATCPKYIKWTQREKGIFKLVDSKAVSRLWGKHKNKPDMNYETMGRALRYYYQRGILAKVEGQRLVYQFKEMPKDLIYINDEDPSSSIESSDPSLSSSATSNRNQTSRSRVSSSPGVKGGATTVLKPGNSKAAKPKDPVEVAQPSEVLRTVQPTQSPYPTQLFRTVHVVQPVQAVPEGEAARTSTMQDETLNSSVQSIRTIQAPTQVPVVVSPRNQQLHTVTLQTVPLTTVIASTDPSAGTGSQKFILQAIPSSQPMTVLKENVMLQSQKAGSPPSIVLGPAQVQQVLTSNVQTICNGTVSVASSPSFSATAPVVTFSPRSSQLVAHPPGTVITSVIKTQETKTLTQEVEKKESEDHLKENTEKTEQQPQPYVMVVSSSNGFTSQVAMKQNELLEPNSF
# Chain of SPIB (Q01892 whole entry): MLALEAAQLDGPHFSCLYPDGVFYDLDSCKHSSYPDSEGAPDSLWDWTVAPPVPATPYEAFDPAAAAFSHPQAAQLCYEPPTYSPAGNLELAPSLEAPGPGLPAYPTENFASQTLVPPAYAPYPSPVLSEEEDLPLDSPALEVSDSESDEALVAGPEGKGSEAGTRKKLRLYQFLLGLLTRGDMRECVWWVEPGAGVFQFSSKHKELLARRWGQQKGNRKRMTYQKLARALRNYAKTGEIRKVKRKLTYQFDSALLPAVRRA
# Chain of CRX (O43186 whole entry): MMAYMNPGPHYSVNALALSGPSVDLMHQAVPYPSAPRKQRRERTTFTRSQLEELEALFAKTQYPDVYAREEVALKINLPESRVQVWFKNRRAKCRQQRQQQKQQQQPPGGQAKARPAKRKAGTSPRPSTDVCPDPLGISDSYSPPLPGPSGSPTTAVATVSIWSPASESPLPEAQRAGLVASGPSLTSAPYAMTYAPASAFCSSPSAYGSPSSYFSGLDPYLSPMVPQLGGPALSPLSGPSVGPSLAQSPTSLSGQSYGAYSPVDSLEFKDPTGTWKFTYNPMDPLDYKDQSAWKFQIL
Sequence,binding signal (FLI1),binding signal (ELK1),binding signal (GABPA),binding signal (ERG),binding signal (ELF1),binding signal (EHF),binding signal (SPI1),binding signal (SPIB),binding signal (ELK3),binding signal (FEV),binding signal (ETV5),binding signal (SPIC),binding signal (ELF4),binding signal (ELK4),binding signal (ETV2),binding signal (ETV1),binding signal (ELF3),binding signal (CRX)
GCACTG,"1.18 fold enrichment (6-mer frequency, TF over GST control)","1.12 fold enrichment (6-mer frequency, TF over GST control)","1.14 fold enrichment (6-mer frequency, TF over GST control)","1.07 fold enrichment (6-mer frequency, TF over GST control)","1.1 fold enrichment (6-mer frequency, TF over GST control)","1.12 fold enrichment (6-mer frequency, TF over GST control)","1.14 fold enrichment (6-mer frequency, TF over GST control)","1.05 fold enrichment (6-mer frequency, TF over GST control)","1.06 fold enrichment (6-mer frequency, TF over GST control)","1.12 fold enrichment (6-mer frequency, TF over GST control)","1.05 fold enrichment (6-mer frequency, TF over GST control)","1.08 fold enrichment (6-mer frequency, TF over GST control)","1.07 fold enrichment (6-mer frequency, TF over GST control)","1.03 fold enrichment (6-mer frequency, TF over GST control)","1.22 fold enrichment (6-mer frequency, TF over GST control)","1.08 fold enrichment (6-mer frequency, TF over GST control)",–,–
GGGCTA,"1.1 fold enrichment (6-mer frequency, TF over GST control)","1.05 fold enrichment (6-mer frequency, TF over GST control)","1.08 fold enrichment (6-mer frequency, TF over GST control)","1.16 fold enrichment (6-mer frequency, TF over GST control)","1.16 fold enrichment (6-mer frequency, TF over GST control)","1.18 fold enrichment (6-mer frequency, TF over GST control)",–,"1.15 fold enrichment (6-mer frequency, TF over GST control)","1.06 fold enrichment (6-mer frequency, TF over GST control)","1.04 fold enrichment (6-mer frequency, TF over GST control)","1.06 fold enrichment (6-mer frequency, TF over GST control)","1.23 fold enrichment (6-mer frequency, TF over GST control)","1.17 fold enrichment (6-mer frequency, TF over GST control)","1.29 fold enrichment (6-mer frequency, TF over GST control)",–,"1.11 fold enrichment (6-mer frequency, TF over GST control)","1 fold enrichment (6-mer frequency, TF over GST control)","1.15 fold enrichment (6-mer frequency, TF over GST control)"
CAACGC,"1.04 fold enrichment (6-mer frequency, TF over GST control)","1.11 fold enrichment (6-mer frequency, TF over GST control)","1.12 fold enrichment (6-mer frequency, TF over GST control)","1.04 fold enrichment (6-mer frequency, TF over GST control)","1.11 fold enrichment (6-mer frequency, TF over GST control)","1.01 fold enrichment (6-mer frequency, TF over GST control)","1.1 fold enrichment (6-mer frequency, TF over GST control)",–,–,"1.06 fold enrichment (6-mer frequency, TF over GST control)","1.01 fold enrichment (6-mer frequency, TF over GST control)","1.1 fold enrichment (6-mer frequency, TF over GST control)","1.11 fold enrichment (6-mer frequency, TF over GST control)","1.03 fold enrichment (6-mer frequency, TF over GST control)","1.1 fold enrichment (6-mer frequency, TF over GST control)","1.05 fold enrichment (6-mer frequency, TF over GST control)",–,–
